Our source for the Potency values is PubChem BioAssay AID485297 (National Center for Advancing Translational Sciences (NCATS), 2010).

In all, about 320,000 compounds went through this assay and about 9,100 (2.8%) were called active. Not shown: some 3% with an inconclusive outcome. Calls come from the whole dose curve; as a rule, active = well fitted activation curve with a large enough effect; inconclusive = small, poorly fitted or top-dose-only effect; inactive = no such curve, though single readings can be large or run the other way. Shown is part of a subset that was picked to be rich in actives. Where a call stands in place of a potency, no number is given.
Potency is the fitted concentration of half-maximal effect.

This assay is described as follows: qHTS Assay for Rab9 Promoter Activators. Note: nearly all actives have a fitted effect of over 60% in size. The following applies: Huh7 Rab9 promoter-luciferase reporter, luminescence, 24 h; series mostly up to 9.22 µM. A digest of the protocol: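 Promoter activation is measured as luciferase luminescence in Huh7 cells stably transfected with a Rab9 promoter–luciferase construct, following 24 h compound exposure at 37 °C and 10 min reagent incubation at ambient temperature.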
A general note: Quantitative high-throughput screening tests each substance at several concentrations.
Consider `O=C(CSc1nnc(Nc2ccccc2F)s1)NC1CCCC1`, for which the Potency result was “inactive”. Consider `CCCCn1c(N)c(N(CCC(C)C)C(=O)COC(=O)c2cccnc2OCC)c(=O)[nH]c1=O`, for which the Potency entry was “inactive”. For the molecule `COc1cc(OC)c(NS(=O)(=O)c2cn(C)cn2)cc1Cl`, the Potency entry was “inactive”. For `c1ccc2sc(NN=C3CCCC3)nc2c1` the value was 631 nM (active); for `O=C(NCCOc1ccccc1Cl)C(=O)Nc1ccccc1`, “inactive”.

Consider `C[C@H](NC(=O)c1ccccc1)C(=O)OCC(=O)c1c[nH]c2ccccc12`, for which the Potency result was “inactive”. The same measure for `CCN(CC(=O)Nc1c(F)cccc1F)C(=O)c1cnc(C)cn1`: “inactive”; for `C=CCN(c1ccccc1C(=O)NCC(=O)OCC)S(=O)(=O)c1ccc(C)cc1`: “inactive”; for `COc1ccccc1-c1nc(SC)n[nH]1`: “inactive”. Take `Cc1ccc(NS(=O)(=O)c2ccc3c(c2)CC(=O)N3)cc1Cl`: the Potency result is “inactive”. For `N#Cc1nc(-c2cccc3ccccc23)oc1N` the value was “inactive”; for `CN(Cc1ccccc1)C(=O)CSc1nc2ccccc2[nH]1`, “inactive”. The same measure for `Nc1ncc(-c2cc3ccccc3oc2=O)s1`: 1120 nM (active). In the case of `CCOc1ccc(NC(=O)CN(C)C(=O)CSc2ccccc2)cc1OCC`, the Potency entry is “inactive”.

For `Fc1ccc2nc(N3CCCCC3)sc2c1`, the Potency is 891 nM (active).

For the molecule `CC(=O)Nc1ccc(NC(=O)COC(=O)c2ccccc2C(=O)c2ccccc2)cc1`, the Potency result was “inactive”. For `CCOC(=O)CN(C(=O)CN1CCOCC1)c1ccc(Br)cc1` the value was “inactive”. For `Cc1cc(C)n2nc(C(=O)Nc3cccc(S(=O)(=O)N4CCOCC4)c3)nc2n1` the value was “inactive”; for `CCCCN1Cc2c(nc3cc(-c4ccccc4)[nH]n3c2=O)C1=O`, “inactive”. Take `CC(=O)Nc1ccc(NC(=S)NC(=O)/C=C/c2ccccc2)cc1`: the Potency entry is “inactive”.

As for `Cc1c(NC(=O)CSCc2ccccc2)cccc1C(=O)O`, the Potency result was “inactive”. For `COc1cccc(C(=O)Nc2cc3c(cc2Br)OCCCO3)c1` the value was 2820 nM (active); for `c1ccc(CCc2nc(-c3ccncc3)no2)cc1`, “inactive”. Regarding `CCN(CC)c1ccc2oc(=O)c(C)nc2c1`, the Potency result is “inactive”. The same measure for `Cc1ccc(C(=O)Nc2ccc(C)c(S(=O)(=O)N(C)C)c2)s1`: 1000 nM (active); for `CCCc1cc(-c2nc(-c3ccc(C)cc3)cs2)ccn1`: “inactive”; for `CCCN(CC(=O)Nc1ccccc1C)C(=O)c1ccc2[nH]c3c(c2c1)CC(C)CC3` (configuration not stated): “inactive”.

Turning to `CC(C)c1ccc(Nc2nnc(SCC(=O)c3nnc(-c4ccccc4)o3)s2)cc1`, the Potency was 4470 nM (active).

For `O=C(N/N=C/c1ccco1)c1ccc(C(=O)N/N=C/c2ccco2)o1`, the Potency entry was “inactive”. As to `C/C(=N\NC(=S)Nc1ccc(C)cc1)c1cc2ccccc2o1`, the Potency result was “inactive”. With `CN1CCN(c2ccc(NC(=O)c3cc(Cl)c4c(c3)OCCO4)cc2)CC1`, the Potency result is “inactive”.

Consider `CCc1ccc(NC(=O)N2CCN(c3ccccc3)CC2)cc1`, for which the Potency entry was “inactive”. On to `O=[N+]([O-])c1ccc(NC(=S)N2CCN(c3ccccn3)CC2)cc1`, for which the Potency result was “inactive”.

Consider `O=C(Nc1nnc(-c2ccc(F)cc2)s1)c1c(F)cccc1Cl`, for which the Potency result is “inactive”. For `CCCc1nc2oc3c(=O)[nH]cnc3c2c2c1COC(C)(C)C2` the value was “inactive”. The same measure for `Cc1cc(O)ccc1-c1cnc2ccccc2n1`: “inactive”; for `CC(=O)c1ccccc1NC(=O)C1CC(=O)N(c2ccc3c(c2)OCCO3)C1` (configuration not stated): “inactive”. For `C=CC1(C)CC(=O)C2(O)C(C)(O1)C(OC(C)=O)C(O)C1C(C)(C)CCC(O)C12C` (configuration not stated) the value was “inactive”; for `O=C(Nc1cc2ccccc2oc1=O)C1CCCCC1`, 562 nM (active); for `Cc1nn(Cc2ccccc2)c(C)c1C(=O)NCCCN1CCCC1=O`, “inactive”. Take `Cc1cccc(C(=O)c2cccc(C)c2)c1`: the Potency entry is “inactive”. As for `CC(=O)/C(C)=N/O`, the Potency result was “inactive”. In the case of `COc1cc(C(=O)OCc2ccc([N+](=O)[O-])cc2)cc(OC)c1OC`, the Potency entry was “inactive”. For `Cc1cccc(NC(=O)/C=C/c2ccc3c(c2)OCO3)n1` the value was 562 nM (active); for `CN(CCOc1ccccc1)C(=O)c1cc(-c2ccco2)nc2ccccc12`, “inactive”.

In the case of `O=C(NCCC1=CCCCC1)C1CCN(Cc2cnn(-c3ccccc3)c2-n2cccc2)CC1`, the Potency entry was “inactive”. As to `c1ccc(-n2ncc3c(N4CCCC4)ncnc32)cc1`, the Potency was 501 nM (active). For the molecule `CCOc1ccc(/C=N/Nc2nncc(-c3ccccc3)n2)cc1OC`, the Potency result is “inactive”. Turning to `COc1ccc(C(=O)O/N=C(\N)c2ccccn2)cc1[N+](=O)[O-]`, the Potency is 4470 nM (active).

Regarding `C=CCSc1nnc(NC(=O)c2ccc(NC(C)=O)cc2)s1`, the Potency result was “inactive”.

As for `O=C(Nc1ccccc1Cl)c1ccc2nsnc2c1`, the Potency was 2510 nM (active).

On to `COc1ccc(-c2[nH]nc(-c3ccccc3)c2-c2nc3ccccc3[nH]2)cc1`, for which the Potency entry is “inactive”. For `CC(=O)Nc1ccc(NC(=O)CSc2nnc(C3CC3)n2-c2ccccc2)cc1` the value was “inactive”; for `Cc1cc(C(=O)COc2ccc(Br)cc2F)c(C)n1C1CC1`, “inactive”. Take `COC(=O)CNS(=O)(=O)c1ccc(Cc2ccc(S(=O)(=O)NCC(=O)OC)cc2)cc1`: the Potency was 1260 nM (active). Take `COc1cccc(NC(=O)CN(C)C(=O)CSC(=S)N2CCCC2)c1`: the Potency entry is “inactive”. In the case of `CCn1c(SCC(=O)Nc2nc3ccc(OC)cc3s2)nnc1-c1ccoc1C`, the Potency result was “inactive”. For `COc1cc(OC)cc(-c2c(-c3cccs3)c3cc(-c4ccc(OC)cc4F)ccc3n2C)c1` the value was “inactive”; for `COc1ccccc1OCCOc1ccc(/C=N/n2cnnc2)cc1`, “inactive”; for `CC(=O)Nc1ccc(S(=O)(=O)Nc2ccc(N3CCOCC3)c(F)c2)cc1`, “inactive”. Take `CC1(C)CC(=O)C=C(c2cccc3c2Oc2ccccc2S3)C1`: the Potency entry was “inactive”. The same measure for `COc1ccc(OC)c(/C=N/NC(=O)c2ccc[n+](CC(=O)c3ccccc3)c2)c1`: “inactive”; for `O=C(NC1CCCCC1)c1ccc(-c2ccc(Cl)cc2)o1`: 2820 nM (active). As for `Cc1ccc(S(=O)(=O)N(C)C)cc1NC(=O)C(C)OC(=O)c1ccc2ccccc2n1` (configuration not stated), the Potency entry was “inactive”. For `Cc1cccc(NC(=O)Nc2nnc(-c3ccccc3)o2)c1` the value was “inactive”.

With `CSc1nc2ccc(NC(=O)c3c(F)cccc3F)cc2s1`, the Potency was 3550 nM (active). In the case of `CC[C@H](C)C(=O)N[C@H]1CCCN1C(=O)/C=C/c1ccccc1`, the Potency result was “inactive”. For `Cc1ccc(COC(=O)CN2C(=O)NC3(CCCC3)C2=O)cc1` the value was “inactive”; for `CCOc1ncccc1C(=O)OCC(=O)N1c2ccccc2CC1C` (configuration not stated), “inactive”. As to `O=c1c2ccccc2c(-c2ccc(F)cc2)nn1-c1ccc(C(F)(F)F)cc1`, the Potency entry is “inactive”.

For `CCCCCCCCC(=O)NCCOc1ccccc1`, the Potency entry is “inactive”.

Take `CCOC(=O)C(C)N(c1ccccc1Cl)S(C)(=O)=O` (configuration not stated): the Potency result is “inactive”. As to `NS(=O)(=O)c1ccc(CNC(=O)c2cccc(S(=O)(=O)N3CCc4ccccc43)c2)cc1`, the Potency entry is “inactive”. The same measure for `Cc1ccc(S(=O)(=O)N2CCN(C(=O)N3CCOCC3)CC2)c(C)c1`: “inactive”. For `CC(C)OC(=O)c1sc2nc3c(cc2c1N)C(=O)CCC3` the value was 3550 nM (active); for `Cc1ccc(C(=O)NNC2=Nc3cc([N+](=O)[O-])ccc3OC2)cc1`, “inactive”; for `CCC(C)NC(=O)CCCc1ccccc1` (configuration not stated), “inactive”. Regarding `Cn1c(S(=O)(=O)O)nc2ccccc21`, the Potency entry is “inactive”. The same measure for `O=C(CCNS(=O)(=O)c1ccc(Br)cc1)NCC1CCCO1` (configuration not stated): “inactive”; for `O=C1N/C(=N\N=C\c2ccco2)SC1Cc1ccc(F)cc1` (configuration not stated): “inactive”. Consider `Cc1ccc(-c2csc(NC(=O)c3cccs3)n2)cc1`, for which the Potency was 3550 nM (active). Consider `Cc1ccc(-n2c(C)cc(C(=O)CN3C(=O)C(=O)N(C4CCCC4)C3=O)c2C)cc1`, for which the Potency entry was “inactive”. In the case of `COc1cc(NC(=O)c2ccc3c(c2)OCO3)ccc1NC(=O)c1cccs1`, the Potency entry is “inactive”. The same measure for `Cc1cccc(C(=O)O)c1[N+](=O)[O-]`: “inactive”; for `CC(C)CNC(=O)CC(NCC(C)C)C(=O)O` (configuration not stated): “inactive”; for `CCCc1nnc(NC(=O)c2cc(OC)cc(OC)c2)s1`: “inactive”. Consider `O=C(CSc1nnc(CN2CCCC2)n1-c1ccc(F)cc1)c1ccc2c(c1)OCO2`, for which the Potency result was “inactive”. `O=S(=O)(NC1CCCCC1)c1ccc(F)c2ccccc12`: the Potency result was “inactive”. In the case of `O=C(OCC(=O)N1CCc2ccccc21)c1ccc([N+](=O)[O-])cc1`, the Potency entry is “inactive”. For `Fc1cccc(Cl)c1CSc1ccc(-c2ccco2)nn1` the value was 2510 nM (active). The same measure for `Cc1ccc(F)c(NC(=O)CCc2ccccc2)c1`: 2820 nM (active); for `C[C@H](NC(=O)c1ccccc1Cl)C(=O)OCC(=O)N1CCN(c2ccccc2)CC1`: “inactive”. As to `O=C(CNC(=O)c1cc2c(s1)CCC2)Nc1ccccc1Br`, the Potency entry was “inactive”. `CCCNS(=O)(=O)c1ccc(CCC(=O)NCc2cccnc2)cc1`: the Potency entry was “inactive”. The same measure for `CN(c1ccc(O)cc1)c1nc(-c2cccnc2)cs1`: “inactive”; for `CC1=NN(C(N)=S)C(=O)C1N=Nc1cc(Cl)ccc1Cl` (configuration not stated): “inactive”. For `COc1cccc(C(=O)Nc2ccc(N3CCN(C(=O)c4ccco4)CC3)cc2)c1`, the Potency entry was “inactive”. The same measure for `C=CCn1c(SCC(=O)NC(=O)Cc2ccccc2)nc2ccccc2c1=O`: “inactive”; for `O=C(CNC(=O)c1ccccc1F)c1ccc(Br)cc1`: 1260 nM (active); for `CCCC(NCC(=O)Nc1ccccc1C(=O)NC1CC1)c1ccccc1` (configuration not stated): “inactive”. The same measure for `CC(=O)c1sc(NC(=O)CCCOc2ccccc2C)nc1C`: “inactive”; for `CN(CC(=O)NCC(c1ccccc1)N1CCCC1)S(=O)(=O)c1ccc(Cl)cc1` (configuration not stated): “inactive”; for `O=C(CCSc1ccccc1)N1CCN(c2ccccc2F)CC1`: 3550 nM (active). As for `CCC(=O)Nc1sc(C(=O)Nc2ccccc2)c(C)c1C(=O)OC`, the Potency was 891 nM (active). `COc1ccc(NS(=O)(=O)c2cccc(C(=O)NCCc3ccc(S(N)(=O)=O)cc3)c2)cc1`: the Potency result is “inactive”. Turning to `O=C(Nc1cccnc1)c1cccc(S(=O)(=O)N2CCCC2)c1`, the Potency result was “inactive”. The same measure for `CCN(CC)CCN1C(=O)C(=O)/C(=C(/O)c2cnn(-c3ccccc3)c2C)C1c1cccs1` (configuration not stated): 2510 nM (active).
